Pf growth 96h = inhibits malaria parasite growth, 96 h; P. falciparum luciferase reporter growth, 96 h; Potency, µM (doses to about 28.7 µM), for inactives: at the highest dose activity change, negative = inhibition, hits mostly inhibitors; actives 6.9% (n = 320,000); note: potency is the fitted concentration of half-maximal effect
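Compounds incubated with erythrocytes infected by luciferase-expressing P. falciparum (2% hematocrit, 0.05% parasitemia final) for 96 hours, 37 C in 5% CO2. Growth inhibition scored as decreased luciferase luminescence.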
Sm TGR inh = blocks Schistosoma mansoni thioredoxin glutathione reductase; Q962Y6; purified TGR, DTNB reduction, TNB absorbance 405 nm; Potency, µM (doses to about 114 µM), for inactives: at the top dose activity change, negative = inhibition, usual class: inhibitors; actives 3% (n = 360,000); note: potency is the fitted concentration of half-maximal effect; nearly all actives have a fitted effect of over 60% in size
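Kinetic colorimetric format: TGR-catalysed, NADPH-driven DTNB reduction monitored via TNB absorbance. Enzyme dispensed at 20 nM; compound exposure 15 min at room temperature before reaction start.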
Giardia FBPA inh = blocks Giardia fructose-bisphosphate aldolase activity; A8B2U2; purified Giardia FBPA; Potency, µM (doses to about 59.6 µM), without a hit: at the top dose activity, negative = inhibition, most hits filed as inhibitors; actives 0.71% (n = 290,000); note: potency is the fitted concentration of half-maximal effect; nearly all actives have a fitted effect of over 55% in size
Target sequence (A8B2U2 whole entry, looked up): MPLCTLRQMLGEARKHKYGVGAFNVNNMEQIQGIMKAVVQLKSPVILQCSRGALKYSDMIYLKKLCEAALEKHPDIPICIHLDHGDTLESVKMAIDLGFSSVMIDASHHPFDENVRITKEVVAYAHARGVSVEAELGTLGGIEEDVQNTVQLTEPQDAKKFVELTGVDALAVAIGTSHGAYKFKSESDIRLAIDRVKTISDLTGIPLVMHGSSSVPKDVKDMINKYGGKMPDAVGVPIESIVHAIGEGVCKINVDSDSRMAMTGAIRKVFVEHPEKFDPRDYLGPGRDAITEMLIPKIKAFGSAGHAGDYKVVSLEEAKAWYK
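40 nM FBPA preincubated 10 min at RT with compound (up to 57.5 uM final), then substrate plus GAPDH/TPI/NAD/arsenate coupling and diaphorase/resazurin added. Fluorescence read after 20 min at RT, 525/598 nm.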
HCMV inh = human cytomegalovirus inhibition. HFF cells, HCMV-luciferase reporter, 72 h; stronger effect = lower value. activity change, negative = inhibition, % at 57.5 µM. actives 4.5% (n = 410,000). AID 1259415; in the data active = activity change below about -60%; inconclusive = no clear call, values can overlap the other calls; inactive = above about -39%
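Two compound doses tested in HFFs infected with HCMV-luciferase, MOI 1 PFU/cell, 72 h at 37C. Lysate luminescence read with OneGlo; data normalized against buffer-only and 10uM Salinomycin inhibitor controls.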
Pf growth 48h = inhibits P. falciparum growth in the first generation, 48 h | P. falciparum luciferase growth in erythrocytes, 48 h | Potency, µM (highest dose often 28.7 µM), inactives show at the top dose activity change, negative = inhibition, hits mostly inhibitors | AID 504832 | actives 5.9% (n = 310,000); note: potency is the fitted concentration of half-maximal effect
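Cell-based growth assay: transgenic P. falciparum expressing firefly luciferase, cultured in red cells within RPMI 1640 containing 0.5% w/v Albumax, 24 mM bicarbonate and gentamycin. A drop in luciferase activity indicates inhibition.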
* hit, by the source's call; i = inactive; ? = inconclusive; . = not tested or not shown; + = active, no number; ! = not active in a repeat; [ ] = dose if it differs, or a comment. In the library only some 14% were active in any assay of this set; here they are far more common. Unless noted, calls come from the whole dose curve; as a rule, active = well fitted curve in the direction sought with a large enough effect; inconclusive = small, poorly fitted or top-dose-only effect, or another doubt; inactive = no such curve, though single readings can be large; an effect the other way counts as inactive or inconclusive. % is set by controls: 0 for no effect and ±100 for the full control effect.

SMILES | Pf growth 96h | Sm TGR inh | Giardia FBPA inh | HCMV inh | Pf growth 48h
O=C(CN1CCN(c2ccc(O)cc2)CC1)Nc1cc(S(=O)(=O)N2CCCCC2)ccc1Cl | 9.3µM* | -17% | -17% | -74* | -29%
Cc1ccc(-n2nc3c(c2NC(=O)c2ccc(S(=O)(=O)N4CCOCC4)cc2)CSC3)c(C)c1 | -22% | 1% | -4% | . | 5.9µM*
O=C(c1cc(C(F)(F)F)cc(C(F)(F)F)c1)N1CCC2(CC1)CCN(c1ccccn1)CC2 | . | . | -3% | . | .
COc1ccc(/C(C)=N\NC(=O)c2ccc3c(c2)OCO3)cc1OC | 107% | 14% | 4% | ? | 15%
Fc1ccc(NC(=S)NNc2ncc(C(F)(F)F)cc2Cl)c(F)c1 | 10µM* | -9% | 8% | -99* | 9.3µM*
Cc1ccc2c(c1)C(=O)CCCCC(=O)N2 | ? | 1% | -1% | 1 | ?
C=CCNC(=S)Nc1ccc(OC(=O)Nc2ccc(Cl)c(Cl)c2)cc1 | ? | 35µM* | ? | -12 | ?
Cc1ccc(NC(=O)CSc2ccc3nnc(-c4ccccn4)n3n2)cc1 | 13µM* | -7% | . | -33 | ?
CCn1c(C)nnc1SCC(=O)Nc1ccccc1OC | ? | 4% | 7% | 6 | 39%
CCc1cccc(CC)c1NC(=S)/C(=C(\[O-])c1ccc(Cl)s1)[n+]1ccccc1 | ? | -1% | ? | -32 | ?
Cc1cc(C)cc(CSc2ccc(S(=O)(=O)N3CCCC3)cn2)c1 | 9.3µM* | -21% | . | -23 | 9.3µM*
C[C@@H]1CN([C@H](C)CO)C(=O)c2cc(Br)cnc2O[C@@H]1CN(C)C(=O)Nc1ccccc1 | . | . | . | -2 | .
CCOC(=O)O[C@]1(C(=O)OCCl)CC[C@@H]2[C@H]3CCC4=CC(=O)C=C[C@]4(C)[C@@H]3[C@@H](O)C[C@@]21C | -21% | . | . | . | -19%
Cc1cc(C)c(C)c(S(=O)(=O)NCc2ccc(C(=O)N3CCCCC3)cc2)c1C | 0.41µM* | 2% | -1% | -16 | 1µM*
COc1ccc(CCNC(=O)Nc2cc(F)c(F)cc2Cl)cc1OC | 151% | 4% | -1% | 29 | -29%
CC(=O)N/N=C/c1ccc([N+](=O)[O-])o1 | 12µM* | . | . | . | ?
COc1cccc(-c2nc(NCc3ccccc3)c3ccccc3n2)c1O | ? | 4% | -4% | -3 | 15µM*
CC(=O)Oc1oc(-c2ccccc2)nc1/C=N/c1ccccn1 | ? | 28µM* | 5% | 5 | 117%
Cc1ccc(S(=O)(=O)Nc2ccccc2OC(C(=O)OC(C)(C)C)C(=O)OC(C)(C)C)cc1 | . | . | . | -11 | .
CCCCN(C(=O)CSc1cc(C)c2ccc(OC)cc2n1)c1c(N)n(Cc2ccccc2)c(=O)[nH]c1=O | 12µM* | 0% | -4% | ? | -16%
COc1ccc(C2NCCc3c2[nH]c2ccccc32)cc1CN1CCc2cc(OC)c(OC)cc2C1C (stereo unspecified) | ? | -17% | -9% | . | 1.7µM*
Cc1ccc(C2c3c(oc4cc(C)c(C)cc4c3=O)C(=O)N2CCCN2CCOCC2)cc1 (stereo unspecified) | ? | ? | -2% | 4 | 5.2µM*
Cc1cc2oc(=O)cc(CN3CCN(S(=O)(=O)c4ccc5c(c4)OCCO5)CC3)c2cc1C | ? | 1% | 5% | ? | ?
N=c1ccn2c(n1)O[C@H]1[C@@H](O)[C@@H](CO)O[C@H]12 | . | . | -1% | . | .
Cc1nc(S(=O)(=O)N2CCOCC2)c(C#N)c(C)c1Cl | ? | 11% | 4% | -105* | ?
SMILES | Pf growth 96h | Sm TGR inh | Giardia FBPA inh | HCMV inh | Pf growth 48h
O=c1c(-c2ccc(F)cc2)nc2cnc(N3CCNCC3)nc2n1Cc1ccc(F)cc1 | . | . | -1% | . | .
CCN(CC)CCN(C(=O)/C=C/c1cccs1)c1nc2ccc(Cl)cc2s1 | ? | -7% | . | ? | ?
O=C1NC(=Nc2ccccc2)/C(=C/c2ccco2)S1 | ? | 50µM* | -18% | -25 | ?
CC(C)(O)c1[nH]c2cc(C(F)(F)F)ccc2c1C(C)(C)O | 22% | -7% | 24% | 62 | 43%
CCc1ccc(NC(=O)[C@@H](NC(=O)[C@@H]2Cc3ccccc3CN2)C(C)CC)cc1 (stereo partly specified) | ? | -13% | ? | . | 7.4µM*
CCCN1C(=O)c2[nH]nc(-c3ccccc3O)c2C1c1ccc(OCc2ccccc2)c(OC)c1 (stereo unspecified) | . | 11% | . | -84* | .
Cc1cc(C(=O)COc2cccc([N+](=O)[O-])c2)c(C)n1C1CC1 | 63% | -35% | . | ? | 148%
CC(C)(C)c1cc(CCC(=O)NCc2ccccn2)cc(C(C)(C)C)c1O | 12µM* | -3% | . | -32 | ?
CCCc1nnc(SCC(=O)Nc2nccs2)o1 | 8% | -2% | ? | ? | 9.3µM*
CCOC(=O)N/N=C/c1ccc(N2CCOCC2)s1 | 38% | -9% | 1% | -1 | 2.6µM*
Cc1cccc(NC(=O)CSc2nncn2C)c1 | . | 0% | . | 6 | .
Cc1nc(-c2ccccc2)sc1-c1nc(-c2cccs2)ncc1S(=O)(=O)c1ccccc1 | 124% | 4% | -2% | . | ?
O=C(NCc1ccccc1)C(=O)NCC1CCCN1S(=O)(=O)c1cccs1 (stereo unspecified) | ? | -7% | . | 1 | ?
CC1CCN(S(=O)(=O)c2ccc(N/N=C(/C#N)C(N)=O)cc2)CC1 | ? | 30% | 3% | -11 | -4%
COc1ccc(C2=Nn3c(nnc3-c3ccccc3OC)SC2)cc1OCC1CC1 | . | . | . | -84* | .
CCC(C(=O)NCCCN1CCOCC1)n1c2ccccc2c2nc(=O)cc(C)n21 (stereo unspecified) | ? | -2% | . | 45 | 8%
Cc1cc(NC(=O)CSc2nnc(Nc3ccccc3C)s2)no1 | ? | 1% | -2% | 13 | ?
CCS(=O)(=O)Nc1c(C(=O)OC)[nH]c2ccccc12 | . | -14% | -5% | 36 | 12%

Screens (PubChem)
